Assay [1] in a line: Cell Viability - Hek293 (AID 427;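 active = compounds whose dose-response curve shows a full or clear partial loss of cell viability, called from curve shape rather than a numeric limit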;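 also: potency is read from the fitted curve at half-maximal effect; cells exposed to compound for 40 hours at 37 °C before reading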). As to conditions: qHTS. The method, boiled down: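 HEK293 cells in complete medium were exposed to compound for 40 hr at 37 °C, then cellular ATP was read by CellTiter-Glo luminescence. Data were normalized to DMSO (basal) and 100 uM tamoxifen (100% inhibition), and AC50 came from Hill fits.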
Assay [2] can be described thus: Cell Viability - SK-N-SH (AID 435; calls by dose curve;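 also: potency is read from the fitted curve at half-maximal effect; compound exposure lasted 40 h at 37 °C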). As to conditions: SK-N-SH neuroblastoma cell viability qHTS. Summed up:
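CellTiter-Glo ATP luminescence, 20 min RT read; cells pre-plated 5 hr, compound 40 hr at 37 °C, 1500 cells/well, complete medium. Normalized DMSO = 0, 100 uM tamoxifen = 100% inhibition; Hill-fit AC50.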

Assay [3] in a line: Cell Viability - N2a (AID 540).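 Also: plate controls were DMSO alone for no effect and tamoxifen control for full effect; nearly all actives have a fitted effect of over 45% in size.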 As to conditions: N2a mouse neuroblastoma cell viability; activity change, negative = cytotoxicity: at 92.2 µM (top of the series). Summed up:
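Mouse neuroblastoma N2a cells (1500/well) were preincubated 5 hr at 37 °C, then exposed to compounds for 40 hr at 37 °C in complete medium. Viability was read as intracellular ATP by CellTiter-Glo luminescence; AC50 from Hill fits.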

Assay [4] in a line: Cell Viability - H-4-II-E (AID 543). Also: % is scaled to controls: 0 for no effect and ±100 for the full control effect; nearly all actives have a fitted effect of over 35% in size. As to conditions: H-4-II-E rat hepatoma viability; series mostly up to 92.2 µM. Summed up:
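Rat hepatoma H-4-II-E cells (1500/well) were plated, incubated 5 hr at 37 °C, then exposed to compounds for 40 hr at 37 °C. Cellular ATP was read by CellTiter-Glo luminescence; AC50 came from Hill-equation fits of concentration-response data.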

Assay [5] can be described thus: Cell Viability - SH-SY5Y (AID 544).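 Also: 0% = DMSO alone and -100% = 100 µM tamoxifen; nearly all actives have a fitted effect of over 55% in size.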 As to conditions: SH-SY5Y neuroblastoma cell viability; viability change, negative = cytotoxic: at 92.2 µM (top of the series). The method, boiled down:
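Human neuroblastoma SH-SY5Y cells (1500/well) in complete medium were exposed to compounds for 40 hr at 37 °C; intracellular ATP was then quantified by CellTiter-Glo luminescence after 20 min at room temperature. AC50 came from Hill-equation concentration-response fits.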

The nature of assay [6]: Cell Viability - LYMP2-001 (AID 921).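 Also: 0% = DMSO only and full inhibition = tetraoctylammonium bromide control wells; nearly all actives have a fitted effect of over 70% in size.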 As to conditions: LYMP2-001 lymphoblastoid cell viability; series mostly up to 92.2 µM. The method, boiled down: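 CellTiter-Glo luminescence (intracellular ATP) after 24 hr compound exposure at 37 C, 2500 lymphoblastoid cells/well in complete medium. AC50 fitted with standard Hill equation; tetraoctylammonium bromide positive control.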

A short description of assay [7]: MultiTox-Fluor Cytotoxicity Assay - LYMP1-001 - Live Cells (AID 947).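 Also: 0% = DMSO only and full inhibition = tetraoctylammonium bromide control.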 As to conditions: LYMP1-001 lymphoblastoid cells, live-cell protease fluorescence viability; series mostly up to 92.2 µM.
A short description of assay [8]: Cell Viability - LYMP2-005 (AID 967).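 Also: plate controls were DMSO only for no effect and 92 µM tetraoctylammonium bromide control for full effect.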 As to conditions: LYMP2-005 lymphoblastoid cell viability; series mostly up to 92.2 µM. Summed up: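 Steps: seed 2500 LYMP2-005 cells/well, incubate 5 h at 37 C, add compound, incubate 24 h at 37 C, add CellTiter-Glo, wait 30 min at RT, read luminescence. Concentration-response data fitted to Hill equation for AC50.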
Assay [9] is described as follows: Cell Viability - LYMP2-009 (AID 968).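 Also: 0% = DMSO alone and the full-kill end = tetraoctylammonium bromide at 92 µM; nearly all actives have a fitted effect of over 55% in size.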 As to conditions: LYMP2-009 lymphoblastoid cell viability; series mostly up to 92.2 µM.
A short description of assay [10]: Cell Viability - LYMP2-015 (AID 971).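 Also: 0% = DMSO only and full effect = 92 µM tetraoctylammonium bromide; nearly all actives have a fitted effect of over 55% in size.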 As to conditions: LYMP2-015 lymphoblastoid cell viability; series mostly up to 92.2 µM. Summed up: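 Human lymphoblastoid cells (2500/well) in complete medium were preincubated 5 hr at 37 C, then compound-treated 24 hr at 37 C. Intracellular ATP was read by CellTiter-Glo luminescence after 30 min at room temperature; AC50 came from Hill-equation concentration-response fits.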

Assay [11] in a line: Cell Viability - LYMP2-019 (AID 973).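 Also: 0% = DMSO alone and full effect = 92 µM tetraoctylammonium bromide; nearly all actives have a fitted effect of over 55% in size.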 As to conditions: LYMP2-019 lymphoblastoid cell line viability; series mostly up to 92.2 µM. Summed up:
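Human lymphoblastoid cells were seeded at 2500 cells/well, preincubated 5 hr at 37 C, then exposed to compounds for 24 hr at 37 C in complete medium. Intracellular ATP was measured by CellTiter-Glo luminescence; AC50 from Hill fits.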

Assay [12] can be described thus: Cell Viability - LYMP2-021 (AID 974). As to conditions: LYMP2-021 lymphoblastoid cells viability; series mostly up to 92.2 µM. The method, boiled down:
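Human lymphoblastoid cells (2500/well) were preincubated 5 hr at 37 C, then exposed to compounds for 24 hr at 37 C in complete medium. Intracellular ATP was read by CellTiter-Glo luminescence; AC50 came from Hill-equation fits of concentration-response data.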

Assay [13] can be described thus: Cell Viability - LYMP2-002 (AID 977).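 Also: compound exposure lasted 24 h at 37 °C; plate controls were DMSO only for no effect and 92 µM tetraoctylammonium bromide for full effect.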 As to conditions: LYMP2-002 lymphoblastoid cell viability, qHTS; series mostly up to 92.2 µM. The method, boiled down: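 Cytotoxicity is scored as concentration-dependent loss of cellular ATP in a human lymphoblastoid line after 24 hr compound treatment at 37 C. AC50 is obtained by modelling concentration-response data with the Hill equation.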

A short description of assay [14]: Cell Viability - LYMP2-010 (AID 981). As to conditions: LYMP2-010 lymphoblastoid cell viability, qHTS; series mostly up to 92.2 µM. The method, boiled down: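 Human lymphoblastoid LYMP2-010 cells (2500/well) were preincubated 5 hr at 37 C, then exposed to compounds for 24 hr at 37 C in complete medium. Intracellular ATP was measured by CellTiter-Glo luminescence after 30 min at room temperature; AC50 from Hill-fitted concentration-response.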
Background: Quantitative high-throughput screening tests each substance at several concentrations.

Assay [15] in a line: Cell Viability - LYMP2-012 (AID 982). As to conditions: LYMP2-012 lymphoblastoid cell viability qHTS; series mostly up to 92.2 µM.
Assay [16] is described as follows: qHTS assay for small molecule agonists of retinoid X receptor alpha signaling (AID 588544). As to conditions: HEK293T RXRa-UAS-bla, beta-lactamase reporter, 18 h; 530 nm emission.
Assay [17] is described as follows: qHTS assay for small molecule antagonists of retinoid X receptor alpha signaling (AID 588546; active = well fitted inhibition curve with a large enough effect in the signal ratio, with a control signal flat, not every such curve was filed as active; the % refers to the signal ratio;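 also: cells stimulated with 9-cis-retinoic acid as agonist; % is scaled to controls: 0 for no effect and ±100 for the full control effect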). As to conditions: HEK293T RXRa-UAS-bla, beta-lactamase ratio, antagonist mode; measured here: W530 green channel, cytotoxicity proxy. The method, boiled down: (§1)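 Beta-lactamase reporter inhibition, read as CCF4 fluorescence ratio (ex 405, em 460/530 nm) after 2 h at RT. HEK293T UAS-bla cells, 2500/well, were stimulated with 9-cis-RA at 500 or 100 nM final alongside test compound for 18 h at 37 C.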

The target of assay [18] is Retinoic acid receptor RXR-alpha (Homo sapiens) (UniProt P19793). The description is as above. As to conditions: HEK293T RXRa-UAS-bla, beta-lactamase ratio, antagonist mode. The method, boiled down:
as §1

Assay [19] in a line: qHTS assay for small molecule agonists of the antioxidant response element (ARE) signaling pathway measured by Nrf2-dependant transcriptional activity (AID 720636; active = well fitted curve in the direction sought with a large enough effect in the repeat runs; an effect the other way counts as inactive or inconclusive; also: % of control where 0% means no effect). As to conditions: ARE-luc HepG2, Nrf2 luciferase reporter, 16 h; series mostly up to 92.4 µM. The method, boiled down: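 Attachment 6 hr at 37 C, then compound versus DMSO vehicle for 16 hr in ARE-luc HepG2 cells (1% dialyzed FBS); luminescence recorded 30 min after ONE-Glo addition at room temperature.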

The nature of assay [20]: qHTS assay for small molecule disruptors of the mitochondrial membrane potential - 5 hr assay (AID 651755; calls by dose curve; also: % is scaled to controls: 0 for no effect and ±100 for the full control effect; nearly all actives have a fitted effect of over 40% in size). As to conditions: JC-1-type ratio dye; series mostly up to 92.2 µM. The method, boiled down:
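HepG2, 2,000 cells/well, overnight attach; cpd or DMSO 5 hr, 37C/5% CO2; Mito-MPS 30 min 37C; fluor 490/535 + 540/590 nm.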

Inconclusive results are not listed. The source made the active and inactive calls. Unless noted, calls follow the shape of the dose curve; as a rule, active = well fitted curve in the direction sought with a large enough effect; inconclusive = small, poorly fitted or top-dose-only effect, or another doubt; inactive = no such curve, though single readings can be large; an effect the other way counts as inactive or inconclusive. Bounds are passed on as bounds.

Drawing on PubChem BioAssay (NCATS), this text covers Potency, activity change, negative = cytotoxicity and max response for 6 compounds.

Retinoic acid receptor RXR-alpha (Homo sapiens), sequence (P19793 whole entry, looked up): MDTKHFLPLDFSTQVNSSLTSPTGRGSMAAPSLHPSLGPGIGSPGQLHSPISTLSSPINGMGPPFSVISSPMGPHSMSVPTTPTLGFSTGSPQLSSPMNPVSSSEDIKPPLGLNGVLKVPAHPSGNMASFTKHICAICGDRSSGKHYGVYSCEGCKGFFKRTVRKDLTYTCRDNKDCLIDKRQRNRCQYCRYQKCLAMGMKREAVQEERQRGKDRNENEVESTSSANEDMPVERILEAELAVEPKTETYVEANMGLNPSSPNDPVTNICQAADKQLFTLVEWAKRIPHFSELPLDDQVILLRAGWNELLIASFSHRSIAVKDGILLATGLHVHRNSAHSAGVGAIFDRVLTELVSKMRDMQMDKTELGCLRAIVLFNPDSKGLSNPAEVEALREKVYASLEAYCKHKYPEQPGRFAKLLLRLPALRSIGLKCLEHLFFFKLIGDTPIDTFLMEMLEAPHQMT

For the compound `CC(C)COC(=O)COc1cc(Cl)c(Cl)cc1Cl`, the Potency in assay [1] and in assay [2] was > 92 µM (inactive) each time. Moreover, in [3], the activity change, negative = cytotoxicity was 8.53% (inactive). In addition, the Potency result in assay [4], in assay [5], in [6], in [7], in [8] and in assay [9] was “inactive” throughout. Further, the Potency entry in [10], in [11], in assay [12], in [13], in assay [14] and in assay [15] was “inactive” each time. In addition, the Potency result in assay [19] is “inactive”. Besides, the max response in assay [16] was -5.32%; in assay [17] it was -2.2%; in assay [18] it was 8.47% (inactive).
For `c1ccc(SCCSc2ccccc2)cc1`, the Potency in assay [1] and in assay [2] was > 92 µM (inactive) throughout. Moreover, in assay [3], the activity change, negative = cytotoxicity was 8.64% (inactive). Moreover, the Potency result in assay [4], in assay [5], in [6], in assay [7], in assay [8] and in assay [9] was “inactive” throughout. For the same compound, the Potency entry in assay [10], in [11], in assay [12], in assay [13], in [14] and in assay [15] was “inactive” each time. Also, the Potency entry in [20] is “inactive”. Moreover, the max response in [16] is -9.01%; in assay [17], 0.714%; in assay [18], -1.47% (inactive).
For the compound `Cc1ccc2ccc3cccc4ccc1c2c34`, the Potency in [1] and in assay [2] was > 92 µM (inactive) each time. In addition, the activity change, negative = cytotoxicity in assay [3] was -16.7% (inactive). Besides, the Potency result in [4], in assay [5], in assay [6], in [7], in [8] and in assay [9] was “inactive” in each case. For the same compound, the Potency result in [10], in [11], in assay [12], in assay [13], in assay [14] and in [15] was “inactive” each time. In addition, the max response in [16] is -15.6%; in [17] it was -6.82%; in assay [18], -1.11% (inactive).
For `CC(C)S`, the Potency in assay [1] and in assay [2] was > 92 µM (inactive) each time. Further, the activity change, negative = cytotoxicity in assay [3] is -5.34% (inactive). Also, the Potency result in [4], in assay [5], in assay [6], in assay [7], in assay [8] and in [9] was “inactive” each time. For the same compound, the Potency entry in assay [10], in assay [11], in [12], in assay [13], in assay [14] and in assay [15] was “inactive” throughout. Also, the Potency result in [20] and in [19] was “inactive” in each case. For the same compound, the max response in assay [16] was -9.69%; in assay [17] it was 0.793%; in assay [18] it was 1.63% (inactive).
With `CC(C)OCC1CO1` (stereo unspecified), the Potency in [1] and in [2] was > 92 µM (inactive) each time. In assay [3], the activity change, negative = cytotoxicity was -7.39% (inactive). For the same compound, the Potency result in assay [4], in assay [5], in assay [6], in [7], in [8] and in assay [9] was “inactive” throughout. Also, the Potency result in [10], in assay [11], in assay [12], in assay [13], in assay [14] and in [15] was “inactive” throughout. In addition, the Potency entry in assay [20] and in assay [19] was “inactive” in each case. The max response in assay [16] is -12.5%; in assay [17] it was -11.4%; in [18] it was 1.98% (inactive).
Consider `Nc1cc(C(=O)O)c(O)c(S(=O)(=O)O)c1`, for which the Potency in [1] and in assay [2] was > 92 µM (inactive) each time. For the same compound, the activity change, negative = cytotoxicity in assay [3] is -4.5% (inactive). Further, the Potency result in assay [4], in assay [5], in [6], in [7], in assay [8] and in assay [9] was “inactive” each time. Moreover, the Potency entry in [10], in assay [11], in [12], in assay [13], in [14] and in assay [15] was “inactive” each time. Moreover, the Potency result in assay [20] and in assay [19] was “inactive” in each case. In addition, the max response in assay [16] was 11.2%; in assay [17] it was 12.7%; in assay [18] it was 3.86% (inactive).
